Test results from the supplement of paper PMC13380429.
A number with no mark means an inactive call.

Tested on: Vero E6 infected with SARS-CoV-2
Assay: inhibition of SARS-CoV-2 cytopathic effect; higher = more antiviral protection, active = above 15
Conditions: 48 h

Structure (SMILES)	inhibition of SARS-CoV-2 cytopathic effect (1 nM)	inhibition of SARS-CoV-2 cytopathic effect (8.33 nM)	inhibition of SARS-CoV-2 cytopathic effect (100 nM)	inhibition of SARS-CoV-2 cytopathic effect (833.33 nM)	inhibition of SARS-CoV-2 cytopathic effect (10000 nM)
C1CCC2(CC1)CCNCC2 [4,4-pentamethylenepiperidine]	0.06%	0.78%	-1%	1.32%	0.37%
CC[C@H](C)C(=O)O[C@H]1C[C@@H](C)C=C2C=C[C@H](C)[C@H](CC[C@@H]3C[C@@H](O)CC(=O)O3)[C@H]21 [lovastatin]	-0.49%	4.16%	1.14%	1.16%	0.82%
CC(O)CC(=O)O (stereo not drawn) [beta-hydroxybutyrate]	7.02%	2.5%	-2.77%	-2.16%	-1.85%
COc1ccc(C(=O)c2ccccc2)c(O)c1 [oxybenzone]	0.11%	2.31%	0.71%	0.2%	0.65%
CNCc1ccc(C)c(NC(=O)c2ccc(Nc3nc(-c4ccccc4)c4ccccc4n3)cc2)c1	-4.56%	-2.52%	-1.92%	-1.96%	61.3% (active)
CO[C@@H](C(=O)N1Cc2[nH]nc(NC(=O)c3ccc(N4CCN(C)CC4)cc3)c2C1)c1ccccc1 [danusertib]	2.82%	2.41%	-1.12%	-0.08%	-3.74%
O=C(O)c1cc2cccc([N+](=O)[O-])c2[nH]1	-1.29%	0.14%	-0.8%	0.27%	1.27%
CC(=O)Nc1cccc(Nc2ncnc(N3CCC(OCc4ccc(OC(F)(F)F)cc4)CC3)n2)c1C	0.94%	-3.45%	-5.16%	-2.26%	1.6%
O=C(Nc1ccc(CN2CCOCC2)cc1)c1ccc(-c2cccc(Cl)c2)o1	0.42%	-1.17%	0.17%	0.72%	-0.79%
NC1(c2ccc(-c3nc4ccn5c(=O)[nH]nc5c4cc3-c3ccccc3)cc2)CCC1	-1.08%	0.48%	2.84%	1.79%	24.5% (active)
C=C[C@]1(C)C[C@@H](OC(=O)CSC(C)(C)CNC(=O)[C@H](N)C(C)C)[C@]2(C)[C@H](C)CC[C@]3(CCC(=O)[C@H]32)[C@@H](C)[C@@H]1O [valnemulin]	-0.47%	-0.46%	-2.63%	-4.5%	-4.72%
CCCCCCCC/C=C\CCCCCCCC(N)=O [oleamide]	-2.29%	-1.34%	-3.82%	0.76%	0.18%
CC(=O)[C@@]1(O)CC[C@H]2[C@@H]3C[C@H](C)C4=CC(=O)C=C[C@]4(C)[C@@]3(F)[C@@H](O)C[C@@]21C [fluorometholone]	0.01%	0.61%	0.19%	-0.97%	1.57%
Cc1ccc(S(=O)(=O)NC(=O)NN2CC3CCCC3C2)cc1 (stereo not given) [gliclazide]	0.85%	1.91%	1.12%	2.55%	2.6%
CCOC(CN1CCN(CC(C)C(=O)c2ccccc2)CC1)c1ccccc1 (stereo not given) [eprazinone]	-5.33%	-3.53%	-2.2%	1.64%	0.89%
CC(=O)N[C@@H](Cc1c[nH]c2ccccc12)C(=O)OCc1cc(C(F)(F)F)cc(C(F)(F)F)c1	0.3%	1.3%	2.32%	1.61%	4%
c1ccc2c(c1)CCC[C@H]2Nc1nc2ccccc2[nH]1	2.74%	2.66%	1.8%	-1.92%	-0.48%
Clc1ccc(Cn2c(CN3CCCC3)nc3ccccc32)cc1 [clemizole]	-3.82%	-2.64%	-3.58%	-3.06%	-6.74%
